The full data set covers some 7,900 targets. This sample favours those with a hit. About 0.6% of all pairs of compound and target were hits. Unmarked numbers belong to inactive results.

UniProt Q15121, sequence (Q15121 whole entry, looked up): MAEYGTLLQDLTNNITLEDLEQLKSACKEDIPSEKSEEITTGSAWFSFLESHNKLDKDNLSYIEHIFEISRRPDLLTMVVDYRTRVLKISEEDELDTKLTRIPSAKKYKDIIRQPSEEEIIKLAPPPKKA
UniProt Q9H814, sequence (Q9H814 whole entry, looked up): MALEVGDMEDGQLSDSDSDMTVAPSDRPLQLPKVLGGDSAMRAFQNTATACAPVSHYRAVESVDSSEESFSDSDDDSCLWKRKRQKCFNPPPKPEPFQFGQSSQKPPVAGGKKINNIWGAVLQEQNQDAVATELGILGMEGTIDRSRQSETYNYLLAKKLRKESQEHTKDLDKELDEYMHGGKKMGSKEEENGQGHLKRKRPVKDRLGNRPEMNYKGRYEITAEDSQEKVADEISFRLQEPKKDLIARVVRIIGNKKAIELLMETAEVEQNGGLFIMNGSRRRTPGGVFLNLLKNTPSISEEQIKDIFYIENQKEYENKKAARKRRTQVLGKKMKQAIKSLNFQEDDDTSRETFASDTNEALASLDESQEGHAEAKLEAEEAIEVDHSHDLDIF
UniProt Q9Y2I7, sequence (Q9Y2I7 whole entry, looked up): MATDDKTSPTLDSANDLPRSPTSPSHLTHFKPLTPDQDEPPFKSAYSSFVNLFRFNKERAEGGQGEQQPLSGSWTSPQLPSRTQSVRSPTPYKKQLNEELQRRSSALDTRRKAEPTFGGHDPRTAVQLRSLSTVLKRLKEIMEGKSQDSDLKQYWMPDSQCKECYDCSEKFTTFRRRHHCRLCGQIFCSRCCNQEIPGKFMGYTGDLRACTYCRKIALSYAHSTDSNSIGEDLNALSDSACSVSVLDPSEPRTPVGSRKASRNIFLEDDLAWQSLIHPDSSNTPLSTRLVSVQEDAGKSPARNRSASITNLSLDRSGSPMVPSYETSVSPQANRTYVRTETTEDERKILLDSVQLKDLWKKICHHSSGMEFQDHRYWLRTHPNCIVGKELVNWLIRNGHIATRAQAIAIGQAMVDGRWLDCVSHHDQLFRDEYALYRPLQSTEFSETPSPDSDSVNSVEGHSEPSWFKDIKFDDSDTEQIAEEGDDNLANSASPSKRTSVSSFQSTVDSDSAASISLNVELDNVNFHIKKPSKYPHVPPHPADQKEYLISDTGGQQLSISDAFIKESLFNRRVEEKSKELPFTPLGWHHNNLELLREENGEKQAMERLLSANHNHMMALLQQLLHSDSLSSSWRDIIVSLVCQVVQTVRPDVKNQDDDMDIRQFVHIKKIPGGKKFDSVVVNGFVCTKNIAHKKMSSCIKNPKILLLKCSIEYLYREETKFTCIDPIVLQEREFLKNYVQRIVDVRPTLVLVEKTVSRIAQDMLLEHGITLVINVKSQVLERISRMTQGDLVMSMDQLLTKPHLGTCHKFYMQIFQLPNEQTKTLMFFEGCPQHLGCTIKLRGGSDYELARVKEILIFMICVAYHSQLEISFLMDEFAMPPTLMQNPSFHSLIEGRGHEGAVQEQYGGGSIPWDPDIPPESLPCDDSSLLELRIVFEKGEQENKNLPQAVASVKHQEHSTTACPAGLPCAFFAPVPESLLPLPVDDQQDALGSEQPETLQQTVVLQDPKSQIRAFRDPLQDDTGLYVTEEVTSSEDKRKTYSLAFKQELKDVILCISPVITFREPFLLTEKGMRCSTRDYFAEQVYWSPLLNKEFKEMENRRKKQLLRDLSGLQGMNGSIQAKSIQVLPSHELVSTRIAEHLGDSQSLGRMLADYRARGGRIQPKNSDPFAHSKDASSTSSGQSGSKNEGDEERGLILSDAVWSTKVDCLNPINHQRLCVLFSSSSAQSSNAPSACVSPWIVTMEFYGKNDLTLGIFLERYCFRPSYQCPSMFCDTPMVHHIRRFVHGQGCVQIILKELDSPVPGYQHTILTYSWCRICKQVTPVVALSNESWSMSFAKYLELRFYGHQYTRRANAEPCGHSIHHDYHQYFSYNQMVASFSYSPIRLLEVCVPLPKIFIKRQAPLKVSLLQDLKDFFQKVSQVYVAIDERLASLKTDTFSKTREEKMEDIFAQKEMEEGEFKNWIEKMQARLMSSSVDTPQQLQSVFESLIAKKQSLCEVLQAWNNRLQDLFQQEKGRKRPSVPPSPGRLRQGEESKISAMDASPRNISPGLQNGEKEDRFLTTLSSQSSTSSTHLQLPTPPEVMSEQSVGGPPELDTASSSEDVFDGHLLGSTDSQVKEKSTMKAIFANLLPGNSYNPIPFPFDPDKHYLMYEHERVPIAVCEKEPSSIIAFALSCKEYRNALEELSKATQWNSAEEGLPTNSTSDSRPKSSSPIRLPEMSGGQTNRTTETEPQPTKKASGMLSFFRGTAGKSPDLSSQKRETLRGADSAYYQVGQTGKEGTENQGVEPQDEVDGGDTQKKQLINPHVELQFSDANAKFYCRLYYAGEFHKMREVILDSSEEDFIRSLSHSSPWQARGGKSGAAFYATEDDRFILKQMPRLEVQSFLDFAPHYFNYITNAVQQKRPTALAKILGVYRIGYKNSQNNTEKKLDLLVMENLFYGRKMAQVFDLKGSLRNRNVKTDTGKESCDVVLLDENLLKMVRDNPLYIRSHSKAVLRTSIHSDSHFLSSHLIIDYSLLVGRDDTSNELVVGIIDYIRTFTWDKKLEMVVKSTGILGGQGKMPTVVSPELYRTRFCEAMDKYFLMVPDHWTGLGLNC
UniProt P62195, sequence (P62195 whole entry, looked up): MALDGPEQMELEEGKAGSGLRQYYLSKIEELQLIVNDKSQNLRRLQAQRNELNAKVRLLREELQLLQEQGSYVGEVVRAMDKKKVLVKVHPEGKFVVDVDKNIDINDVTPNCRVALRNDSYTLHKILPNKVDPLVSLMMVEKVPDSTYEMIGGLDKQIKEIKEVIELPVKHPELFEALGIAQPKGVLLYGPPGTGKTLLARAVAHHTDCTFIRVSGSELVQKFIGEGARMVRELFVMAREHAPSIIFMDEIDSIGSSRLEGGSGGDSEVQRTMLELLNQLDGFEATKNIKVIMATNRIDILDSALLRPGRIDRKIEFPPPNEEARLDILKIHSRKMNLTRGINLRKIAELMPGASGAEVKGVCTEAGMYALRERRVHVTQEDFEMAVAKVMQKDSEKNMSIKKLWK
UniProt O95453, sequence (O95453 whole entry, looked up): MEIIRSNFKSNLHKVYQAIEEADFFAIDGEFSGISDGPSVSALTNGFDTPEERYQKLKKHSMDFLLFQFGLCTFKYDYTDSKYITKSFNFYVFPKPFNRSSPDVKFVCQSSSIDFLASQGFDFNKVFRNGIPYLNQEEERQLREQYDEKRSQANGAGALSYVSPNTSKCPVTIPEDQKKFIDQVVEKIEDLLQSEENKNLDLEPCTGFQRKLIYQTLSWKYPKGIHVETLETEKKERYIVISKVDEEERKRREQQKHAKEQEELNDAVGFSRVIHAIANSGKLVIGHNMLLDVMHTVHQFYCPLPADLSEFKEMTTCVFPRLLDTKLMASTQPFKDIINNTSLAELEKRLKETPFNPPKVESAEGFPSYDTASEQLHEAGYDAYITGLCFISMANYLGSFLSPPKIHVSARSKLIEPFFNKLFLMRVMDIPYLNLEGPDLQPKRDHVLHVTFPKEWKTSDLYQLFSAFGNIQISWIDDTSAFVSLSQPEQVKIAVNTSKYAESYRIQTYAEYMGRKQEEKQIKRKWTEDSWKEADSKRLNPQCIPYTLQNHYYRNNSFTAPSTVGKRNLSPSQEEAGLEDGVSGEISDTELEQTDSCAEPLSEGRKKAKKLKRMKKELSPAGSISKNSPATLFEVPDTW
UniProt Q15365, sequence (Q15365 whole entry, looked up): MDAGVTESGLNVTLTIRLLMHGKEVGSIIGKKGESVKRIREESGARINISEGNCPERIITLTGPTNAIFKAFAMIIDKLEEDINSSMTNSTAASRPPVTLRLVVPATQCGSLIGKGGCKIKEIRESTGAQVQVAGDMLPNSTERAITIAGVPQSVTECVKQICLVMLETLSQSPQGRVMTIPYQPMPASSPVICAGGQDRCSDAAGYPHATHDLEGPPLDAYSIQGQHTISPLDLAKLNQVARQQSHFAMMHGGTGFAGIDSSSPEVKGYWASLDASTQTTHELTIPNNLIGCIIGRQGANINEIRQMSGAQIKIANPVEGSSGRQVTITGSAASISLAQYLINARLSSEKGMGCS
UniProt Q6L8Q7, sequence (Q6L8Q7 whole entry, looked up): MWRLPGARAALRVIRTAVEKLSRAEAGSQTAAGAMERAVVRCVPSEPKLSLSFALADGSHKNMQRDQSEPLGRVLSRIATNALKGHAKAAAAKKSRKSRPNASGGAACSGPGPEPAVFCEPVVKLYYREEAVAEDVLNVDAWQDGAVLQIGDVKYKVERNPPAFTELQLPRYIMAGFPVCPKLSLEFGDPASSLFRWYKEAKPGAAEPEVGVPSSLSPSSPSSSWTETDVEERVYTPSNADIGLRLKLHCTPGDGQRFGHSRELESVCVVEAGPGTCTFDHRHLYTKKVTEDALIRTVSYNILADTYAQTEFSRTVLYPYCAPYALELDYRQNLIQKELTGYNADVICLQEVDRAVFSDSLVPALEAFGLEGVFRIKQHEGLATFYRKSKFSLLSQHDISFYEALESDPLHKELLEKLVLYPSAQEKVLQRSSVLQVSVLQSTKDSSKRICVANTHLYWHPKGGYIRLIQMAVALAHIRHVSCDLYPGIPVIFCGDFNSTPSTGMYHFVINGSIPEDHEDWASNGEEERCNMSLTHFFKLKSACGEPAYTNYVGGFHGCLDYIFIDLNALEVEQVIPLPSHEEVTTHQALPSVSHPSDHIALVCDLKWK
UniProt P10644, sequence (P10644 whole entry, looked up): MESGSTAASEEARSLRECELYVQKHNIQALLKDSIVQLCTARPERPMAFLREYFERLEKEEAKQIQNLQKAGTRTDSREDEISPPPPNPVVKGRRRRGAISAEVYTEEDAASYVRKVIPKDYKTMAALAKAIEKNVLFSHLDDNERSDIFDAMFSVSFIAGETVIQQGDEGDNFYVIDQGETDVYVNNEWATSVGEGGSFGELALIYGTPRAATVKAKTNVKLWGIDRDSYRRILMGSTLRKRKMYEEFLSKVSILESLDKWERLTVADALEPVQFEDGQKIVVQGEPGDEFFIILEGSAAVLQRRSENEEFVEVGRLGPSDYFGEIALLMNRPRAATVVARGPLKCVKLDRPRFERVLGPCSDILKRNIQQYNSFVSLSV

Compound in one experiment: CCCc1cc(C)[nH]c(=O)c1CNC(=O)c1cc(-c2ccnc(N3CCN(C)CC3)c2)cc2c1cnn2C(C)C
As to the kind of experiment: log2 fold change, soluble protein after heating vs DMSO (PISA); higher = thermal stabilisation; K562 cells, 10 uM, 30 min; active = over 0.2 and 3.5 SD of the protein, either way, in both replicates (recomputed). The procedure, abridged: (§1)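 Aliquots of K562 cells (2×10^6 cells/mL) treated with 10 μM compound for 30 min were heated for 3 min over 48°C-58°C. After pooling and extraction in PBS with 0.5% NP-40 at 4°C, soluble protein from a 21,000xg, 90 min spin was quantified by TMTpro 16plex LC-MS/MS with channel sums equalised. Thermal stability is expressed against control samples, from duplicates, as a log2 fold change.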
Take PSMC2 (UniProt P35998): the log2 fold change is 0.036.

For the target PSMB6 (UniProt P28072), the log2 fold change was -0.024.

On to PRKD2 isoform 3 (UniProt Q9BZL6), for which the log2 fold change is 0.083.

As to QKI (UniProt Q96PU8), the log2 fold change was -0.045.

Consider PKN1 isoform 2 (UniProt Q16512), for which the log2 fold change is 0.022.

Regarding PRPF38B (UniProt Q5VTL8), the log2 fold change was -0.006.

For PTPN12 (UniProt Q05209), the log2 fold change is 0.07.

For the target PDCD6 (UniProt O75340), the log2 fold change was -0.089.

Turning to PPOX (UniProt P50336), the log2 fold change was 0.184.

In the case of POP1 (UniProt Q99575), the log2 fold change is 0.018.

On to PIKFYVE (UniProt Q9Y2I7), for which the log2 fold change is -0.001.

On to PPP1R35 (UniProt Q8TAP8), for which the log2 fold change was -0.027.

Regarding PSMB4 (UniProt P28070), the log2 fold change was 0.008.

As to PLIN2 (UniProt Q99541), the log2 fold change was -0.12.

Regarding PCNT (UniProt O95613), the log2 fold change is -1.05.

With PSMD13 (UniProt Q9UNM6), the log2 fold change was -0.016.

Turning to PEA15 isoform 2 (UniProt Q15121), the log2 fold change is -0.003.

Take PARG (UniProt Q86W56): the log2 fold change was -0.003.

Regarding PDLIM7 (UniProt Q9NR12), the log2 fold change was 0.001.

Take PEX13 (UniProt Q92968): the log2 fold change was -0.142.

For the target PRKCD (UniProt Q05655), the log2 fold change was -0.045.

Regarding PSMC5 (UniProt P62195), the log2 fold change is 0.032.

In the case of PCBP1 (UniProt Q15365), the log2 fold change is -0.011.

As to POLR3B (UniProt Q9NW08), the log2 fold change is 0.063.

With PHKG2 (UniProt P15735), the log2 fold change was 0.

With POLR2D (UniProt O15514), the log2 fold change is -0.014.

Regarding PRKAB1 (UniProt Q9Y478), the log2 fold change is 0.109.

As to PRKAA1 isoform 2 (UniProt Q13131), the log2 fold change is 0.021.

In the case of PSMC4 (UniProt P43686), the log2 fold change was 0.084.

In the case of PRKAR1A (UniProt P10644), the log2 fold change is 0.203.

On to PIK3R1 (UniProt P27986), for which the log2 fold change is -0.054.

Consider PHAX (UniProt Q9H814), for which the log2 fold change is -0.045.

Consider PIP4P2 (UniProt Q8N4L2), for which the log2 fold change is -0.045.

Turning to PLBD1 (UniProt Q6P4A8), the log2 fold change was 0.006.

Regarding PSMC1 (UniProt P62191), the log2 fold change was -0.012.

With PDE12 (UniProt Q6L8Q7), the log2 fold change was -0.01.

With PARN (UniProt O95453), the log2 fold change was -0.058.

Compound in a further experiment: CCN(CC)Cc1ccc2cc(COC(=O)Nc3ccc(C(=O)NO)cc3)ccc2c1 [givinostat]
The description is as above. The procedure, abridged: as §1
Take PSMC2 (UniProt P35998): the log2 fold change was -0.032.

Turning to PSMB6 (UniProt P28072), the log2 fold change was -0.025.

Turning to PRKD2 isoform 3 (UniProt Q9BZL6), the log2 fold change was -0.009.

As for QKI (UniProt Q96PU8), the log2 fold change was 0.023.

As to PKN1 isoform 2 (UniProt Q16512), the log2 fold change is 0.059.

Consider PRPF38B (UniProt Q5VTL8), for which the log2 fold change is 0.007.

PTPN12 (UniProt Q05209): the log2 fold change is 0.072.

As to PDCD6 (UniProt O75340), the log2 fold change was -0.017.

With PPOX (UniProt P50336), the log2 fold change was -0.063.

Consider POP1 (UniProt Q99575), for which the log2 fold change was -0.009.

Consider PIKFYVE (UniProt Q9Y2I7), for which the log2 fold change was 0.054.

With PPP1R35 (UniProt Q8TAP8), the log2 fold change is 0.112.

PSMB4 (UniProt P28070): the log2 fold change was -0.008.

As to PLIN2 (UniProt Q99541), the log2 fold change is -0.014.

In the case of PCNT (UniProt O95613), the log2 fold change is 0.255.

For the target PSMD13 (UniProt Q9UNM6), the log2 fold change was -0.05.

PEA15 isoform 2 (UniProt Q15121): the log2 fold change was 0.003.

Turning to PARG (UniProt Q86W56), the log2 fold change is 0.107.

As for PDLIM7 (UniProt Q9NR12), the log2 fold change is 0.05.

Regarding PEX13 (UniProt Q92968), the log2 fold change was -0.034.

Consider PRKCD (UniProt Q05655), for which the log2 fold change is -0.021.

For PSMC5 (UniProt P62195), the log2 fold change is -0.082.

Regarding PCBP1 (UniProt Q15365), the log2 fold change is 0.013.

Regarding POLR3B (UniProt Q9NW08), the log2 fold change is 0.138.

Regarding PHKG2 (UniProt P15735), the log2 fold change is 0.01.

Take POLR2D (UniProt O15514): the log2 fold change is -0.267.

For the target PRKAB1 (UniProt Q9Y478), the log2 fold change is 0.08.

In the case of PRKAA1 isoform 2 (UniProt Q13131), the log2 fold change is -0.014.

On to PSMC4 (UniProt P43686), for which the log2 fold change is -0.059.

For the target PRKAR1A (UniProt P10644), the log2 fold change was 0.055.

As for PIK3R1 (UniProt P27986), the log2 fold change is 0.028.

On to PHAX (UniProt Q9H814), for which the log2 fold change is -0.076.

PIP4P2 (UniProt Q8N4L2): the log2 fold change was -0.067.

Turning to PLBD1 (UniProt Q6P4A8), the log2 fold change is -0.013.

As for PSMC1 (UniProt P62191), the log2 fold change was -0.073.

In the case of PDE12 (UniProt Q6L8Q7), the log2 fold change was -0.027.

Take PARN (UniProt O95453): the log2 fold change was 0.059.

These data come from the supplement of paper PMC10849652.
